Measured values as given in the supplement of paper PMC10849652.
About 7,900 targets were measured; listed, in parts, are those with a hit and a random draw of the rest. About 0.6% of all pairs of compound and target were hits. Unmarked numbers belong to inactive results.

Legend:
Test in all cases: log2 fold change, soluble protein after heating vs DMSO (PISA); higher = thermal stabilisation; K562 cells, 10 uM, 30 min; active = over 0.2 and 3.5 SD of the protein, either way, in both replicates (recomputed)
[1] = compound: CC[C@@H]1C(=O)N(C)c2cnc(Nc3ccc(C(=O)NC4CCN(C)CC4)cc3OC)nc2N1C1CCCC1
Procedure, shortened: (§1)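 Thermal stability values are relative to control samples and come from duplicates. They are expressed as log2 fold changes. For measurement, K562 cells (2×10^6 cells/mL) received 10 μM compound for 30 min, and aliquots were heated for 3 min over 48°C-58°C, pooled, and extracted at 4°C in PBS with 0.5% NP-40. Soluble protein, the supernatant after 21,000xg for 90 min, was quantified by TMTpro 16plex LC-MS/MS with equalised channel sums.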

volasertib = compound: CC[C@@H]1C(=O)N(C)c2cnc(Nc3ccc(C(=O)N[C@H]4CC[C@H](N5CCN(CC6CC6)CC5)CC4)cc3OC)nc2N1C(C)C [volasertib]
Procedure, shortened: as §1

[2] = compound: CC[C@H](C)N1C=C(C2=C(C=C(C=C21)C3=CN=C(C=C3)N4CCNCC4)C(=O)NCC5=C(C=C(NC5=O)C)C)C
Procedure, shortened: as §1

epoxomicin = compound: CC[C@H](C)[C@@H](C(=O)N[C@@H]([C@@H](C)O)C(=O)N[C@@H](CC(C)C)C(=O)[C@]1(CO1)C)NC(=O)[C@H]([C@@H](C)CC)N(C)C(=O)C [epoxomicin]
Procedure, shortened: as §1

[3] = compound: CCn1c(C(=O)N(C2CC2)C2CC2)cc2c3c(ncn3C)c(Nc3cc(C)n(C)n3)nc21
Procedure, shortened: as §1

[4] = compound: CCn1cc(-c2ccnc3[nH]c(-c4cccc(CN(C)C)c4)cc23)c(-c2ccc(NC(=O)N(C)C)cc2)n1
Procedure, shortened: as §1

[5] = compound: CN(C)CC(=O)Nc1ccc2[nH]c(=O)c3ccccc3c2c1
Procedure, shortened: as §1

rosiglitazone = compound: CN(CCOC1=CC=C(C=C1)C[C@H]2C(=O)NC(=O)S2)C3=CC=CC=N3 (racemic) [rosiglitazone]
Procedure, shortened: as §1

[6] = compound: CN1C2=C(C3=C1C(=O)N(N=C3)CC4=CC(=CC=C4)N)SC(=C2)S(=O)C
Procedure, shortened: as §1

[7] = compound: CN1CCC(CNc2ccc3ncc(-c4cccc(OC(F)(F)F)c4)n3n2)CC1
Procedure, shortened: as §1

UniProt Q96EK5, sequence (Q96EK5 whole entry, looked up): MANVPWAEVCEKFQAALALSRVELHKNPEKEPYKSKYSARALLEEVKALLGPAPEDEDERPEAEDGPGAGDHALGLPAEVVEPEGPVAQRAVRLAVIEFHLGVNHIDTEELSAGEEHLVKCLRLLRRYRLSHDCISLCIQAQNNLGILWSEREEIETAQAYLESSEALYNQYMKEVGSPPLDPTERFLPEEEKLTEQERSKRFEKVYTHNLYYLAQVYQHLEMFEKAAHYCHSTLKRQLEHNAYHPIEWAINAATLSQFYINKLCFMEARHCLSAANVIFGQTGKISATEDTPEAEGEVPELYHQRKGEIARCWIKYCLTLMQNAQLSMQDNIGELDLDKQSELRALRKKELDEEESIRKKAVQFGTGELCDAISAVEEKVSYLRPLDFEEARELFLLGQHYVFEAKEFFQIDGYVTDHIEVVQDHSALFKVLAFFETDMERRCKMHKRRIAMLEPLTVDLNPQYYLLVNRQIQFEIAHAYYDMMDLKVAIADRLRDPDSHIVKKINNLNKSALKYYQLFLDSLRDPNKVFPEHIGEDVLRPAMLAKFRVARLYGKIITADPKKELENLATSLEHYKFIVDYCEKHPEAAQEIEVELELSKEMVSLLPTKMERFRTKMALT
UniProt Q16891, sequence (Q16891 whole entry, looked up): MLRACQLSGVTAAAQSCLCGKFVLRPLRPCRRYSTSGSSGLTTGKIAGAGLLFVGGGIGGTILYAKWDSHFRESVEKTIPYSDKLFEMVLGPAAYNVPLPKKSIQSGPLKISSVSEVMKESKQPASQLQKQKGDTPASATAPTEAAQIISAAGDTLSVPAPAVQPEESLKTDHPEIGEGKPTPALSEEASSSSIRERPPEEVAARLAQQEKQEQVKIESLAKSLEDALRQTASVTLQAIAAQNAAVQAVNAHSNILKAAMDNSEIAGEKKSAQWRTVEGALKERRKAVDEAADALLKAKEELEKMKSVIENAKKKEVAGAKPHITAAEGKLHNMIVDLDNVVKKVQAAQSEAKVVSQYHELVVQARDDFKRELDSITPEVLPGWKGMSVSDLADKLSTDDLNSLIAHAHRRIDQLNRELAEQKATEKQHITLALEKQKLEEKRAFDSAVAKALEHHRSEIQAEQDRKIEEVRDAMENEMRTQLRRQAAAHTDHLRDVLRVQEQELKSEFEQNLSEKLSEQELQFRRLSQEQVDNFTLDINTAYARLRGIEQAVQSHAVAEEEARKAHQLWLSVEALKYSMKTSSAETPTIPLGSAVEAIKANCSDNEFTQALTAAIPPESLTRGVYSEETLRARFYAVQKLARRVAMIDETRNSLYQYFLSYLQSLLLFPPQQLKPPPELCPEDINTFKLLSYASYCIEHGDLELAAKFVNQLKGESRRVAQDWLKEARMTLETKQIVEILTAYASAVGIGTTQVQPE
UniProt Q8NC56, sequence (Q8NC56 whole entry, looked up): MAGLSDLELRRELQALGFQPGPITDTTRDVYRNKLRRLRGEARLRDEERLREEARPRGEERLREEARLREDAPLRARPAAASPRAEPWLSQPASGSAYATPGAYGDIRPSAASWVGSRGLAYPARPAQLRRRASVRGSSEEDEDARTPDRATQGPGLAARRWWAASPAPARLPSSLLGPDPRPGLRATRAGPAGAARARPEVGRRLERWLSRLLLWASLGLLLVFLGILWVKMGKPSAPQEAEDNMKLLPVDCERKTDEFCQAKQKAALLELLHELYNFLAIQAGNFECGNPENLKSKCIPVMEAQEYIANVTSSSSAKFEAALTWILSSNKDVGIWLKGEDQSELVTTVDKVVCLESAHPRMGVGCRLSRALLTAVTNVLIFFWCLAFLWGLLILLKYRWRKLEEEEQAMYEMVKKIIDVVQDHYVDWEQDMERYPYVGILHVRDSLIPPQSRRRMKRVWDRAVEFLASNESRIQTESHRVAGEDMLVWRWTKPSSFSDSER
UniProt P36507, sequence (P36507 whole entry, looked up): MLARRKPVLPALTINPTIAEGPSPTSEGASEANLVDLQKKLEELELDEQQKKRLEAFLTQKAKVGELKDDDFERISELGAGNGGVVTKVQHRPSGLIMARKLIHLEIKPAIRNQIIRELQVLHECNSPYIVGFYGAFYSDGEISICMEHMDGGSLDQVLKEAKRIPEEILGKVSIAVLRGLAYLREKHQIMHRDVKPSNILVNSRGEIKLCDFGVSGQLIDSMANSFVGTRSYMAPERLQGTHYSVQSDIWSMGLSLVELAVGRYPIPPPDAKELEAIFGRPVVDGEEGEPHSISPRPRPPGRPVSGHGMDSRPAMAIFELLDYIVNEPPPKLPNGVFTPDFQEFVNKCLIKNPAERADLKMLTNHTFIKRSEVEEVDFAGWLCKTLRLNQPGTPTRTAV
UniProt O95373, sequence (O95373 whole entry, looked up): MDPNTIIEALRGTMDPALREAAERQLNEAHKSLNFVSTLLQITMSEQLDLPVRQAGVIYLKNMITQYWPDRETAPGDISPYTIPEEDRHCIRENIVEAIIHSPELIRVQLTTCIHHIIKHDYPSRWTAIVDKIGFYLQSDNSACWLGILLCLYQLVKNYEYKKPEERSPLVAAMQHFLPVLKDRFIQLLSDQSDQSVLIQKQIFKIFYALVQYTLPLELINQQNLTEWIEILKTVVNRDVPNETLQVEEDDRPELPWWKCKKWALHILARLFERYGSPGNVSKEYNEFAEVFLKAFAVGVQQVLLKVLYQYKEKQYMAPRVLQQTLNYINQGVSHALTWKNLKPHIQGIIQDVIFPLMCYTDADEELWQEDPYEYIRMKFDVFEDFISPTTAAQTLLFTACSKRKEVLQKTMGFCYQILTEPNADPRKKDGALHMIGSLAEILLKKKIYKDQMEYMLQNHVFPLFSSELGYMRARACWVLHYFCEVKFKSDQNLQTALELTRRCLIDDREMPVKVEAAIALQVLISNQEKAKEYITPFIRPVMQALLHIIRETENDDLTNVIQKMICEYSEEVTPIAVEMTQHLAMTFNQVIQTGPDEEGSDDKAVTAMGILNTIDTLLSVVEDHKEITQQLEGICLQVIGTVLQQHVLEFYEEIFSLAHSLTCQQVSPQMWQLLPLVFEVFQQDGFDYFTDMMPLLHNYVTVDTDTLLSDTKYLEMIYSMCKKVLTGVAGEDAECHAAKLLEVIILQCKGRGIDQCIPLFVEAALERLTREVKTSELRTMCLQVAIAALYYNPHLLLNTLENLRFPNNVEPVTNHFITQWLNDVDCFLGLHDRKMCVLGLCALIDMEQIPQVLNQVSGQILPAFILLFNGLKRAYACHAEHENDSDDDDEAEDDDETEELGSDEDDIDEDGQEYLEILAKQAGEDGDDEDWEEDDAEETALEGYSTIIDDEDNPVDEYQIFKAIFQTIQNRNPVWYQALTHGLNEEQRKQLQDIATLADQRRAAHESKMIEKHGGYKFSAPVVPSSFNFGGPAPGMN
UniProt P32019, sequence (P32019 whole entry, looked up): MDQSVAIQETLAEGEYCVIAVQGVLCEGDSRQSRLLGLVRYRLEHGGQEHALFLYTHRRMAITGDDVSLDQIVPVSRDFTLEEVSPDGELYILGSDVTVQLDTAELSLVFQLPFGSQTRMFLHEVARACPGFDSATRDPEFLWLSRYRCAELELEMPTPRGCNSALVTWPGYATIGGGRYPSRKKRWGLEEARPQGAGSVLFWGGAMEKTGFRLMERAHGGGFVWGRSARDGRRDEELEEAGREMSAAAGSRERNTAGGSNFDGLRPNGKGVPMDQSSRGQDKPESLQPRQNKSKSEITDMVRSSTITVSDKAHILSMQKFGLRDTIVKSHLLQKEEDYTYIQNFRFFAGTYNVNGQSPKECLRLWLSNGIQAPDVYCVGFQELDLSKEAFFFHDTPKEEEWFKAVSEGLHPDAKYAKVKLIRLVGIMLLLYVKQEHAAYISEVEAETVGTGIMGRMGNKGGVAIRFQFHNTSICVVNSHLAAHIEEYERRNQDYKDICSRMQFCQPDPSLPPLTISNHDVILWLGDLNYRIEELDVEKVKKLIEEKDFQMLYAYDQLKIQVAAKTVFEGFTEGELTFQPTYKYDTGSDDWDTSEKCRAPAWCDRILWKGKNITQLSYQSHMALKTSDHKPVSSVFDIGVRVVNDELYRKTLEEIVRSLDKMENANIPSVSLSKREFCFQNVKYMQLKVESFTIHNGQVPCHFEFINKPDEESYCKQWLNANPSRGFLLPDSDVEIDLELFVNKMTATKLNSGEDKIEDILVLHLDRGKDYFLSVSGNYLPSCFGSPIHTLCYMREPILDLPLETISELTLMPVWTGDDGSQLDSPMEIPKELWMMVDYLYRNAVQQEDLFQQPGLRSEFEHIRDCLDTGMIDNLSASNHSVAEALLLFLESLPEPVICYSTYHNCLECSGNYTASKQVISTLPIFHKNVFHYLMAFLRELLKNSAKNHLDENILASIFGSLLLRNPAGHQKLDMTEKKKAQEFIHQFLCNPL
UniProt Q6P1A2, sequence (Q6P1A2 whole entry, looked up): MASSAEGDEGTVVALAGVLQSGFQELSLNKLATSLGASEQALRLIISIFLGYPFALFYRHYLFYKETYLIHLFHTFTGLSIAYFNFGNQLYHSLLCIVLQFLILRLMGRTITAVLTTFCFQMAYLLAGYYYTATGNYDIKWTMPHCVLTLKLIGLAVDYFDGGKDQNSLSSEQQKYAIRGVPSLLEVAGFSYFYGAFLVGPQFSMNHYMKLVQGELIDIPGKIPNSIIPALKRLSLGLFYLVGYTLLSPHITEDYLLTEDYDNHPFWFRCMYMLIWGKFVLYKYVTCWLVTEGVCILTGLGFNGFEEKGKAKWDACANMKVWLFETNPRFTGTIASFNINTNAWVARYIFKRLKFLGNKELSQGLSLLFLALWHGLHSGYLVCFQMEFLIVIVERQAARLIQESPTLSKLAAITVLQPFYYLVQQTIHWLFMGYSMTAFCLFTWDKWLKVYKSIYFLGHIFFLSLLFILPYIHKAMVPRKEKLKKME
UniProt O14880, sequence (O14880 whole entry, looked up): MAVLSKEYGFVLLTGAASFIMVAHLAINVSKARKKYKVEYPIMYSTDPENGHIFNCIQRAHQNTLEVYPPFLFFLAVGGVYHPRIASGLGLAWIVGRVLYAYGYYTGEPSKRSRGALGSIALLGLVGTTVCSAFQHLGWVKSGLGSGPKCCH

Target	log2 fold change [1]	log2 fold change (volasertib)	log2 fold change [2]	log2 fold change (epoxomicin)	log2 fold change [3]	log2 fold change [4]	log2 fold change [5]	log2 fold change (rosiglitazone)	log2 fold change [6]	log2 fold change [7]
KPNB1 (UniProt Q14974)	-0.105	-0.432 (active)	0.04	0.04	0.009	0.016	0.048	0.027	0.102	-0.212
MAPK8 isoform 3 (UniProt P45983)	-0.112	-0.249	0.003	0.117	-0.036	0.006	0.004	0.095	0.013	-0.054
MAIP1 (UniProt Q8WWC4)	-0.086	-0.098	-0.023	-0.068	0.034	-0.015	0.026	-0.001	-0.052	-0.396 (active)
MDN1 (UniProt Q9NU22)	-0.109	-0.334 (active)	0.093	0.006	-0.119	-0.076	0.031	0.08	-0.027	-0.287 (active)
MAP4 (UniProt P27816)	0.011	0.049	-0.041	-0.003	0.018	-0.002	-0.03	-0.021	-0.004	0.037
LMNA (UniProt P02545)	0.008	-0.15	0.01	-0.014	-0.022	0.057	0.009	-0.025	-0.006	0
MICU1 isoform 3 (UniProt Q9BPX6)	-0.113	-0.281	0.031	0.026	-0.009	0.008	0.006	-0.01	0.077	-0.369 (active)
MAPRE3 (UniProt Q9UPY8)	-0.105	-0.226	0.101	0.01	0.009	-0.041	-0.009	0.051	-0.068	-0.061
MDC1 (UniProt Q14676)	0	-0.074	-0.028	0.039	-0.03	0.384	0.015	0.019	0.527 (active)	0.069
MARCKS (UniProt P29966)	0.035	-0.027	-0.091	-0.044	0	0.268 (active)	-0.043	0.03	-0.014	0.089
MIEF1 (UniProt L0R8F8)	-0.028	-0.076	-0.106	0.022	0.017	-0.065	-0.018	-0.019	-0.028	-0.021
LEMD2 (UniProt Q8NC56)	-0.212	-0.422 (active)	0.034	-0.002	-0.02	0.028	0.091	0.023	-0.006	-0.338 (active)
MCL1 (UniProt Q07820)	-0.03	-0.038	-0.033	0.308	0.213	-0.032	0.052	0.019	-0.035	-0.209
MAPK14 isoform 2 (UniProt Q16539)	-0.223	-0.398	-0.019	0.02	0.081	0.001	0.039	0.007	-0.029	0.074
LPCAT3 (UniProt Q6P1A2)	0.146	-0.026	-0.008	-0.005	0.062	-0.063	0.087	-0.042	-0.093	-0.202
MGST3 (UniProt O14880)	-0.005	0.048	-0.107	-0.016	0.066	-0.047	-0.017	-0.043	-0.027	0.097
KDM1A isoform 2 (UniProt O60341)	0.135	-0.028	0.06	0.101	-0.053	-0.111	0.006	0.099	-0.001	-0.091
LAMP2 (UniProt P13473)	0.018	0.069	-0.023	0.083	-0.009	0.019	0.059	0.007	-0.016	-0.032
KHDRBS1 (UniProt Q07666)	0.148	0.106	0.074	-0.029	0.016	-0.096	-0.007	-0.028	-0.04	0.116
KLC2 (UniProt Q9H0B6)	-0.03	-0.059	0.038	0.015	-0.046	0.02	-0.003	0.057	-0.013	-0.131
MAP2K2 (UniProt P36507)	-0.12	0.084	0.077	0.044	-0.02	-0.06	0.022	0.04	-0.056	-0.1
IMMT isoform 4 (UniProt Q16891)	-0.131	-0.099	0.013	0.035	0.015	-0.004	0.002	0.002	-0.047	-0.325 (active)
IPO11 isoform 2 (UniProt Q9UI26)	-0.104	-0.3 (active)	-0.004	0.066	-0.01	-0.068	0.028	-0.002	-0.082	-0.016
MEAK7 (UniProt Q6P9B6)	-0.084	-0.473 (active)	0.039	0.067	-0.025	-0.03	-0.046	0.103	-0.033	-0.097
ITIH4 (UniProt Q14624)	-0.18	-0.311	-0.248	-0.318	0.108	0.102	-0.012	0.129	0.177	-0.413
MICU2 (UniProt Q8IYU8)	-0.135	-0.118	0	0.067	0.005	-0.046	0.007	-0.017	0.097	-0.309 (active)
KIFBP (UniProt Q96EK5)	-0.007	-0.333 (active)	0.11	-0.035	-0.036	0.017	0.038	0.11	0.095	-0.046
LAMP2 isoform 2 (UniProt P13473)	-0.137	-0.081	-0.078	-0.016	0.028	-0.01	0.012	-0.035	-0.112	-0.485 (active)
INPP5B (UniProt P32019)	0.021	-0.04	0.002	0.007	-0.029	0.031	0.057	0.012	0.12	0.003
IPO7 (UniProt O95373)	-0.248 (active)	-0.542 (active)	0.067	-0.007	0.008	-0.038	0.051	0.067	-0.011	-0.248 (active)
